Active and inactive are the calls of the source.
Assays:
[1] = compounds binding Alexa647 anti-His antibody – biochemical, small-molecule microarray, 635 nm fluorescence, artefact control for SMM control protein annotation, primary screen (AID 1128); conditions: higher = more signal;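 also: score merges feature fluorescence with signal-to-noise for each printed compound spot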
[2] = system: Human papillomavirus type 1a E7 protein (residues 1-88); experiment: HPV1a E7 small-molecule binders, primary screen, biochemical, small-molecule microarray, residues 1-88, 635 nm (AID 1129); conditions: small-molecule microarray binding, fluorescence 635 nm; higher = more signal
[3] = biological target: Focal adhesion kinase 1 (Homo sapiens) (UniProt Q05397); experiment: PTK2 protein binding on printed compound slides – biochemical, small-molecule microarray, 635/667 nm fluorescence, BSA, DTT, primary screen (AID 1130); conditions: 635 nm fluorescence, higher = more signal;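 also: composite of spot emission at 667 nm and signal to noise over triplicate slides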
[4] = system: Fibrinogen (Alexa647-labelled); experiment: Alexa647-fibrinogen binding to printed small molecules – biochemical, small-molecule microarray, 635/667 nm fluorescence, artefact control for SMM control-protein annotation, profiling panel (AID 1131); conditions: fibrinogen-A647 binding fluorescence, higher = more signal;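 also: z-score merges 667 nm fluorescence with per-spot signal-to-noise over triplicate slides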
[5] = biological target: Follistatin (Homo sapiens) (UniProt P19883); experiment: FST protein binding to printed compounds – biochemical, small-molecule microarray, 635/667 nm fluorescence, primary screen (AID 1132); conditions: 635 nm fluorescence, higher = more signal
[6] = biological target: Fibroblast growth factor 2 (Homo sapiens) (UniProt P09038); experiment: basic fibroblast growth factor binding to printed compounds – biochemical, small-molecule microarray, 635/667 nm fluorescence, primary screen (AID 1133); conditions: FGF2, fluorescence 635/667, higher = more signal
[7] = JC-1 mitochondrial potential readout, lung cancer cells – cell-based, A549, JC-1 fluorescence, basal, 24 h, 100 nL, profiling panel (AID 1138); conditions: higher = more signal;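 also: A549 lung adenocarcinoma cells under basal conditions with no added stimulus; test concentration not given here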
[8] = system: Lefty1; experiment: Lefty1 protein binding to printed compounds – biochemical, small-molecule microarray, 635/667 nm fluorescence, primary screen (AID 1139); conditions: fluorescence 635/667, higher = more signal
[9] = system: wheat germ agglutinin (Triticum aestivum), Alexa647-labelled; experiment: Alexa647-WGA lectin binding to printed small molecules – biochemical, small-molecule microarray, 635/667 nm fluorescence, artefact control for SMM control-protein annotation, profiling panel (AID 1140); conditions: WGA-A647 binding, 635 nm fluorescence, higher = more signal;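 also: score merges 667 nm feature emission with signal to noise over triplicate slides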
[10] = biological target: Luciferin 4-monooxygenase (Photinus pyralis) (UniProt P08659); experiment: inhibition of purified Photinus pyralis luciferase – biochemical, luminescence, purified enzyme, 2006 set, primary screen (AID 1141); conditions: purified firefly luciferase, SteadyGlo luminescence, 30 min; higher = more signal, called active from +8 up or from −8 down;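 also: cell-free assay with purified firefly luciferase at 100 ng per well in PBS; test concentration not given here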
Sequence of Luciferin 4-monooxygenase (Photinus pyralis) (P08659 whole entry, looked up): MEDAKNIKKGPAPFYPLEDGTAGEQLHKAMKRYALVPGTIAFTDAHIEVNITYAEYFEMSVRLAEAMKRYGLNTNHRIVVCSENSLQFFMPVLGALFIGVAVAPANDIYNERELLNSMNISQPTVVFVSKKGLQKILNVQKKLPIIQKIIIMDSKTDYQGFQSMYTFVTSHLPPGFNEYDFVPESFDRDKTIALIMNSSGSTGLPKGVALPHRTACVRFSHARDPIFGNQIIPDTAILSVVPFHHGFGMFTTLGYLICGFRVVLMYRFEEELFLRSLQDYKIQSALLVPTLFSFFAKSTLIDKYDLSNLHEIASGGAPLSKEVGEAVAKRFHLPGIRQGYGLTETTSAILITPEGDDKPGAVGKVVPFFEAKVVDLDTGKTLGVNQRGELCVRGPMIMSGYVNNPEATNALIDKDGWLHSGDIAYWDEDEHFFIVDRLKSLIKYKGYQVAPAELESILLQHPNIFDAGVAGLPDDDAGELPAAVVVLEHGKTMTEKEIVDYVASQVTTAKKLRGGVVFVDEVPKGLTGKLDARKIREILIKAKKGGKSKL

Sequence of Focal adhesion kinase 1 (Homo sapiens) (Q05397 whole entry, looked up): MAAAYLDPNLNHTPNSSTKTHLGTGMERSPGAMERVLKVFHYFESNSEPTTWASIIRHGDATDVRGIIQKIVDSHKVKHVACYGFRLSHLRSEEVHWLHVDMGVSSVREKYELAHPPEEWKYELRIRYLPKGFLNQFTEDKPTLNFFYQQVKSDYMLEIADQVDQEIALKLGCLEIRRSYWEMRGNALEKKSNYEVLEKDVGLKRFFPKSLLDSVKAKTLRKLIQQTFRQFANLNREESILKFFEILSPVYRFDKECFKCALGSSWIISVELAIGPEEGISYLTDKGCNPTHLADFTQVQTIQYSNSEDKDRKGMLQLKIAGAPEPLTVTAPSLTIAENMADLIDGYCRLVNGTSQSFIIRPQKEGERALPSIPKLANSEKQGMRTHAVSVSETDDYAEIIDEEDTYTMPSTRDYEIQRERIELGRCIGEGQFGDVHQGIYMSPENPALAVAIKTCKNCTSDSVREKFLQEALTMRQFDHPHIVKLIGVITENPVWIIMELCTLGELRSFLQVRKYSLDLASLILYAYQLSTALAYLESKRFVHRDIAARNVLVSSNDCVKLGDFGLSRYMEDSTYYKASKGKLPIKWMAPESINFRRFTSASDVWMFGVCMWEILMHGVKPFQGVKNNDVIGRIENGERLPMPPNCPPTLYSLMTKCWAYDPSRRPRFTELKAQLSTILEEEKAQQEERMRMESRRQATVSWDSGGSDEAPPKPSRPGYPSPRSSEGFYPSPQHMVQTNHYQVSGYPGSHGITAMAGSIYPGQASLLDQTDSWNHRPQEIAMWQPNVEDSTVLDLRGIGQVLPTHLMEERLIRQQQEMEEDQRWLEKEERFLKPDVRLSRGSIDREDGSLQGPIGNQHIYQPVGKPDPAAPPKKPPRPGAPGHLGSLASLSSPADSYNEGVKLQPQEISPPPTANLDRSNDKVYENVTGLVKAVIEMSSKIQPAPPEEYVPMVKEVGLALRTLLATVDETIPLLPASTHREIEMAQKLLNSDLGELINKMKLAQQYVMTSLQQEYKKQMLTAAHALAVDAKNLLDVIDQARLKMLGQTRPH
Sequence of Fibroblast growth factor 2 (Homo sapiens) (P09038 whole entry, looked up): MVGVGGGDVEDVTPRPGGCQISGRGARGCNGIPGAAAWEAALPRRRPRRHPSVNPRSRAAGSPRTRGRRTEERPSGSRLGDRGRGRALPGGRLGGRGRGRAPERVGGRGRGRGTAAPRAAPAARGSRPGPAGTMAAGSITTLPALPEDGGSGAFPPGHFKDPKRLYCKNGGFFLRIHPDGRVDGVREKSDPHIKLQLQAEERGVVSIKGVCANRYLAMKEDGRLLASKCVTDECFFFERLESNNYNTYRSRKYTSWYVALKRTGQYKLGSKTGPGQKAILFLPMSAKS
Sequence of Follistatin (Homo sapiens) (P19883 whole entry, looked up): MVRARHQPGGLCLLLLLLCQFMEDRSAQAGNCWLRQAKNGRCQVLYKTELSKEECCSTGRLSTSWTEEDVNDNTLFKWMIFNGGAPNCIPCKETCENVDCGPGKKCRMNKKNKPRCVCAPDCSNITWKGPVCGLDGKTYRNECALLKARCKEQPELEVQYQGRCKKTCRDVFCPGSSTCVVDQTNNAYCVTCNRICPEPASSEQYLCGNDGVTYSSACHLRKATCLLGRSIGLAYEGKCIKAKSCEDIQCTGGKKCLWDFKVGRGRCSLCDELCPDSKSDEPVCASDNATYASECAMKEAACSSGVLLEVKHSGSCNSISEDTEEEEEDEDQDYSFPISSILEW

Compound | composite z-score [1] | composite z-score [2] | composite z-score [3] | composite z-score [4] | composite z-score [5] | composite z-score [6] | z-score [7] | composite z-score [8] | composite z-score [9] | z-score [10]
C=CCOC(=O)[C@H]1[C@@H]2C(=O)O[C@@H](c3ccccc3)[C@@H](c3ccccc3)N2[C@@H](c2ccc(OCCOC(=O)[C@H]3C[C@H]4C(=O)NCC(=O)N4[C@H]3c3ccc(O)cc3)cc2)[C@]12C(=O)Nc1ccc(I)cc12 | 0.611 | 0.956 | 0.351 | 0.843 | 1.2 | 1.53 | -1.28 | 0.971 | 0.204 | -0.8 (inactive)
COCCCN1C(=O)[C@@]2(Cc3ccccc31)c1ccccc1C(=O)N(Cc1ccccc1OC)[C@H]2c1ccc(CO)cc1 | -1.44 | -0.717 | -0.725 | 0.0715 | -1.07 | -0.665 | 0.0581 | -0.566 | -0.0303 | -0.522 (inactive)
O=C1OCCC=C[C@H]2OC34C=CCN(c5ccc(Cl)cc5)C(=O)[C@H]3N(CCO)C(=O)[C@@H]4C12 (stereo not given in full) | -0.656 | -0.574 | -0.732 | -0.262 | -0.367 | -1.14 | -0.0109 | -0.837 | -0.524 | -0.381 (inactive)
COCCOC(=O)N1C(=O)[C@@]2(c3cc(C#CC4(O)CCCCCC4)ccc31)[C@H](c1ccccc1OCCO)N1[C@H](c3ccccc3)[C@H](c3ccccc3)OC(=O)[C@H]1[C@@H]2C(=O)N1CCCCCCC1 | 0.663 | 1.23 | 0.504 | 0.733 | 1.45 | 1.09 | -0.768 | 1.37 | 1.29 | 0.144 (inactive)
COC(=O)[C@@]1(CCS(=O)(=O)c2ccccc2)N=C(c2ccc(OCCCO)cc2)O[C@H]1c1ccccc1N=[N+]=[N-] | 1.65 | 1.21 | 0.621 | 0.757 | 0.993 | 0.89 | 0.797 | 0.162 | 0.647 | -1.93 (inactive)
CCCCC(=C=CC[C@H](O)c1ccc(OCCO)cc1)C[C@H](O)c1ccccn1 | 1.67 | 1.13 | 0.26 | 0.963 | 1.27 | 1.54 | 1.27 | 0.885 | 0.266 | -2.27 (inactive)
CC(C)CNC(=O)[C@@H]1c2ccccc2C(=O)N(CC23CC4CC(CC(C4)C2)C3)[C@H]1c1ccc(CO)cc1 | 1.94 | 1.14 | 0.257 | 0.592 | 0.466 | -0.0903 | 0.47 | 0.366 | 0.674 | 1.27 (inactive)
CCCC[C@H]1OB(O)C[C@H]2C1=C(COC)C[C@H]1C(=O)C=CC(=O)[C@H]12 | 0.51 | 0.215 | -0.0157 | 0.287 | 0.865 | 0.32 | 0.777 | 0.96 | 0.106 | -3.03 (inactive)
[N-]=[N+]=NCc1ccccc1C[C@]1(C(=O)O)COC(c2ccc(OCCCO)cc2)=N1 | -0.615 | -1.13 | -0.217 | -2.49 | -0.21 | -0.855 | -0.103 | -0.212 | -0.0491 | -0.536 (inactive)
COc1ccccc1CN1C(=O)c2ccccc2[C@](Cc2ccccc2I)(C(=O)NCCCN(C)C)[C@@H]1c1ccc(CO)cc1 | 0.237 | 1.21 | 0.904 | 0.944 | 0.489 | 0.141 | -2.4 | 0.0523 | 0.0618 | -0.644 (inactive)
CCCC=C(CCC)[C@@H](NC(=O)c1ccco1)c1ccc(C(=O)OC)cc1 | 1.24 | 1.26 | 0.601 | 0.984 | 0.649 | -0.181 | -1.67 | 0.119 | 1.31 | 2.66 (inactive)
CCCCC(O)C1C=CC2C(=O)NC(=O)C2N1Nc1ccc(Cl)cc1Cl (stereo not given) | 2.42 | 0.32 | 0.474 | -0.0628 | 0.413 | -0.596 | -1.16 | -0.654 | 0.87 | -1.31 (inactive)
CN(C)CCCC[C@@H]1NC(=O)[C@@H]2C[C@H](C(=O)NCCCCCCNC(=O)CS)[C@H](c3cccc(OCCO)c3)N2C1=O | 1.5 | 0.0742 | 0.819 | -1.07 | 0.541 | 0.541 | 1.12 | 0.273 | 0.235 | -0.402 (inactive)
CCCCCCc1nc(-c2ccc(OC)nc2)cc2c1[Si](C(C)C)(C(C)C)OC2 | -0.102 | -0.493 | -0.206 | -0.137 | -0.0974 | -0.206 | -1.46 | -0.0037 | -0.218 | 0.997 (inactive)

From PubChem BioAssay
